SW480 rereplic – induces DNA re-replication in SW480 colon adenocarcinoma cells; hit rate 1.8% among 340,000; SW480 DNA re-replication, Hoechst DNA content imaging, 48 h; Potency, µM (doses to about 46.1 µM), for the others: top-dose re-replication activation, hits mostly activators; note: % of control where 0% means no effect; nearly all actives have a fitted effect of over 55% in size
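250 cells/well; 23 nL cpd via pin tool; 48 hr, 37 C, 5% CO2; Hoechst 40 min; imager read of total nuclear intensity, ex 405/em 500-530 nm.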
a7 integrin act – activates integrin-mediated alleviation for muscular dystrophy; alpha7betagal myoblasts, beta-gal FDG fluorescence, 48 h; Potency, µM (series often up to 38.3 µM), for the others: at the top dose activation, usual class: activators; hit rate 0.064% among 350,000; AID 624291;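 note: 100% = response of the positive control SU9516; nearly all actives have a fitted effect of over 60% in size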
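Alpha7betagal+/- myoblasts (passage 13) were plated 16-24 hr, then exposed to compounds (1:260 dilution of DMSO stock) for 48 hours at 37C. After MPER lysis, β-galactosidase reporter activity was read as FDG fluorescence (ex 480/em 540) after 30 minutes.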
MCF10A rereplic – inducers of DNA re-replication in MCF 10A breast cells; MCF 10A DNA re-replication, Hoechst nuclear intensity, 48 h; Potency, µM (top dose mostly 46.1 µM), inactives show at the highest dose activity, positive = re-replication, most hits filed as activators; hit rate 2.9% among 350,000; AID 624296; note: % of control where 0% means no effect; nearly all actives have a fitted effect of over 50% in size
AT treatment – potential ataxia-telangiectasia treatment; F2112 A-T fibroblasts, KAP-1 phosphorylation AlphaLISA; neocarzinostatin DNA damage 30 min before lysis; Potency, µM (series often up to 57.5 µM), inactives show at the top dose activation, hits mostly activators; hit rate 0.19% among 320,000; AID 485349; note: % of control where 0% means no effect; nearly all actives have a fitted effect of over 45% in size
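ATM-like activity read as KAP-1 phosphorylation via AlphaLISA donor/acceptor antibody pairs after lysis and 6 hr at 25C. Cells were ATM-null patient fibroblasts (F2112, hTERT), dosed 60 min, then exposed to the DSB inducer NCS for 30 min.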
Mito fusion act – mitochondrial division inhibition or fusion activation; AID 485298; Potency, µM (doses to about 46.1 µM), without a hit: at the top dose growth rescue (activation), hits mostly activators; S. cerevisiae fusion-defective mutant growth rescue, CellTiterGlo 48 h; hit rate 0.23% among 320,000; note: % of control where 0% means no effect; nearly all actives have a fitted effect of over 45% in size
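Yeast fusion mutant, YPEG (non-fermentable carbon), compound, 48 h at 37C non-permissive; CellTiterGlo added, 10 min RT, luminescence read. Rescued growth = division inhibition.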
Starred values were filed as active, the others as inactive; [ ] = remark or other dose. Sampled rows, rich in hits. Any-hit rate of the full collection: about 4.2%. Calls come from the whole dose curve; as a rule, active = well fitted activation curve with a large enough effect; inconclusive = small, poorly fitted or top-dose-only effect; inactive = no such curve, though single readings can be large or run the other way. Potency is the fitted concentration of half-maximal effect.

For O=C(COC(=O)/C=C/c1ccc(OC(F)F)cc1)NC1CCCC1 the results were SW480 rereplic -3%, a7 integrin act -14%, MCF10A rereplic -5%, AT treatment -6% and Mito fusion act -4%.
`Cc1ccc(C)c2[nH]c(=O)c(CN(Cc3ccco3)C(=O)Nc3ccccc3)cc12` gave SW480 rereplic -1%[9.22 µM], a7 integrin act 11%, MCF10A rereplic 28%, AT treatment -10% and Mito fusion act 14µM*.
CC(C)(C)C1CC=C2C(C#N)=C(N)C(C#N)(C#N)C(c3cccs3)C2C1 (stereo not drawn) was read as Mito fusion act 25%.
Screening COc1cc(/C=N/OCC(=O)Nc2cc(C)cc(C)c2)ccc1OCc1ccc(Cl)cc1 returned a7 integrin act 3%, MCF10A rereplic 20%, AT treatment 2% and Mito fusion act 14%.
`C/C(CCC12CC3CC(CC(C3)C1)C2)=N\NC(N)=S` gave SW480 rereplic 3.3µM*, a7 integrin act -1%, MCF10A rereplic inconclusive and Mito fusion act 2%.
CC(=O)c1cc(C(=O)N2CCc3c([nH]c4ccccc34)C2C2CCCCC2)[nH]n1 (stereo not drawn) was read as SW480 rereplic 11%, a7 integrin act inconclusive, MCF10A rereplic 1.5µM*, AT treatment -1% and Mito fusion act 0%.
CN[C@H](C)C(=O)NC[C@H]1O[C@@H](n2cc(C)c(=O)[nH]c2=O)C[C@@H]1O was read as a7 integrin act 27%.
CN(Cc1ccc(O)cc1)C1CCCCC1 was read as SW480 rereplic 0%, a7 integrin act 2%[7.66 µM], MCF10A rereplic 6%, AT treatment 15% and Mito fusion act -8%.
Screening C[C@H](CO)N1C[C@H](C)[C@H](CN(C)C(=O)c2ccc(N3CCN(C)CC3)cc2)OCc2cnnn2CCCC1=O returned a7 integrin act -6%.
For Oc1ccc(Nc2ccnc3cc(Cl)ccc23)cc1 the results were SW480 rereplic inconclusive, a7 integrin act -8%, MCF10A rereplic 17%, AT treatment 40µM* and Mito fusion act -55%.
`Cc1ccc2cc(CN(Cc3ccco3)C(=O)NCc3ccccc3)c(=O)[nH]c2c1C` gave SW480 rereplic 10%, a7 integrin act -13%, MCF10A rereplic 25%, AT treatment 0% and Mito fusion act 10%.
`O=C(NC(=S)Nc1ccccn1)c1ccc(-c2ccccc2)cc1` gave SW480 rereplic 27%, a7 integrin act -6%, MCF10A rereplic inconclusive, AT treatment 4% and Mito fusion act -10%.
CC(=NNc1nc2ccccc2o1)c1cc2ccccc2cn1 was read as SW480 rereplic 13µM*, a7 integrin act -53% and MCF10A rereplic inconclusive.
Screening CS(=O)(=O)c1nc(-c2ccc(F)cc2)cc(C(F)(F)F)n1 returned SW480 rereplic inconclusive, a7 integrin act -16%, MCF10A rereplic 3.7µM*, AT treatment -1% and Mito fusion act -31%.
CCOC(=O)c1c(NC(=O)c2c(-c3ccccc3)noc2C)sc(C)c1-c1ccccc1 was read as SW480 rereplic inconclusive, a7 integrin act inconclusive, MCF10A rereplic inconclusive and Mito fusion act 1%.
COc1ccc(NC(=O)c2sc3nc(N4CCOCC4)c4c(c3c2N)CC(C)(C)OC4)cc1 was read as SW480 rereplic 26%, a7 integrin act -19%, MCF10A rereplic 10%, AT treatment 14% and Mito fusion act 0%.
For COc1ccc([N+](=O)[O-])cc1/C=N/NC(=O)c1nonc1N the results were SW480 rereplic 18µM*, a7 integrin act inconclusive, MCF10A rereplic 16µM*, AT treatment -2% and Mito fusion act -15%.
For COc1ccc(C(NC(=O)CC(C)C)c2c(O)ccc3ccccc23)cc1 (stereo not drawn) the results were SW480 rereplic 3%, a7 integrin act 1%, MCF10A rereplic inconclusive, AT treatment 3% and Mito fusion act 2%.
Screening COc1ccc(N(C(=O)Cn2cnc3ccccc32)C(C(=O)NC2CCCCC2)c2ccccc2)cc1 (stereo not drawn) returned SW480 rereplic 23µM*, a7 integrin act 18%, MCF10A rereplic inconclusive, AT treatment -2% and Mito fusion act 0%.
For C[C@H](CO)N1C[C@H](C)[C@@H](CN(C)Cc2cccc(C(F)(F)F)c2)OCc2cnnn2CCCC1=O the results were a7 integrin act 12%.
CCOc1ccc2nc(SCC(=O)NCc3ccco3)sc2c1 was read as SW480 rereplic -3%, a7 integrin act -2%, MCF10A rereplic 20%, AT treatment -4% and Mito fusion act -5%.
`Cc1nnc(-c2ccccc2)c(=O)n1/N=C/c1c(O)ccc2ccccc12` gave SW480 rereplic 6.5µM*, a7 integrin act 22%, MCF10A rereplic 16%, AT treatment 11% and Mito fusion act 0%.
`CCCC(O)(CCC)C(=O)NN(C(=O)CCl)c1ccccc1` gave SW480 rereplic inconclusive, a7 integrin act -50%, MCF10A rereplic 15µM*, AT treatment -2% and Mito fusion act 0%.
For Cc1cc(C)c(S(=O)(=O)Cc2ccccc2)c(OC(C)C)n1 the results were SW480 rereplic -26%, a7 integrin act inconclusive, MCF10A rereplic 8%, AT treatment 25% and Mito fusion act 21%.
For COc1cc(/C=N/OCC(=O)NC2CCCCC2C)ccc1OCc1ccc(Cl)cc1 (stereo not drawn) the results were SW480 rereplic -2%, a7 integrin act -32%, MCF10A rereplic 16µM*, AT treatment 2% and Mito fusion act 25%.
N#Cc1ccc(C(=O)CSc2nnc(-c3ccc(C(F)(F)F)cn3)s2)cc1 was read as SW480 rereplic 3.3µM*, a7 integrin act -8%, MCF10A rereplic 26%, AT treatment -5% and Mito fusion act 5%.
`Cc1cc(S(=O)(=O)NCC(c2ccc(F)cc2)N2CCN(C)CC2)ccc1F` (stereo not drawn) gave SW480 rereplic inconclusive, a7 integrin act 9%, MCF10A rereplic inconclusive, AT treatment -1% and Mito fusion act -4%.
`COc1ccc(Cl)cc1C(=O)n1cnc2ccccc21` gave SW480 rereplic -24%, a7 integrin act 44%, MCF10A rereplic -2%, AT treatment 2% and Mito fusion act 3%.
`COC(=O)c1ccc(CSc2cc(C)c3ccccc3n2)o1` gave SW480 rereplic 0%, a7 integrin act -8%, MCF10A rereplic 12%, AT treatment 32µM* and Mito fusion act 6%.
